# Source: PubChem BioAssay (NCATS)
# Inconclusive results are not listed. Entries that show only a call come without a potency. Activity calls are given as the source filed them. Unless noted, the call rests on the fitted dose curve; in most records, active means well fitted curve in the direction sought with a large enough effect; inconclusive means small, poorly fitted or top-dose-only effect, or another doubt; inactive means no such curve, though single readings can be large; an effect the other way counts as inactive or inconclusive.
# Tests used:
# [1] = target: Cytochrome P450 2D6 (Homo sapiens) (UniProt P10635); assay: Cytochrome P450 family 2 subfamily D member 6 (CYP2D6) small molecule antagonists: luciferase biochemical (cell-free) qHTS assay (AID 1645840; active means well fitted curve in the direction sought with a large enough effect in the repeat runs; an effect the other way counts as inactive or inconclusive; further: nearly all actives have a fitted effect of over 55% in size; further: potency means the concentration at half of the fitted maximal effect)
# Procedure, shortened: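 P450-Glo CYP2D6 system: proluciferin substrate converted by enzyme to luciferin, read by luminescence proportional to activity. Enzyme-substrate mix with compound 10 min at room temperature, then NADPH regeneration 1 h before detection reagent.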
# [2] = Primary qHTS for inhibitors of nuclear receptor binding SET domain protein 2 (NSD2) in an isogenic RCH-ACV NSD2 p.E1099K mutant (9B) (AID 1645876); further: potency means the concentration at half of the fitted maximal effect; nearly all actives have a fitted effect of over 70% in size
# [3] = Primary qHTS for inhibitors of nuclear receptor binding SET domain protein 2 (NSD2) in an RCH-ACV wild type WT cells (2C) (AID 1645877); further: potency means the concentration at half of the fitted maximal effect; nearly all actives have a fitted effect of over 70% in size
# [4] = target: Catechol O-methyltransferase (Homo sapiens) (UniProt P21964); assay: Confirmatory Screen for Target Class Profiling of Small Molecule Inhibitors of Methyltransferases (AID 1745852; calls by dose curve; further: potency means the concentration at half of the fitted maximal effect); details: MTase-Glo luminescence, SAH detection, recombinant enzyme; measured here: COMT max response; stronger effect = lower value
# [5] = target: Guanidinoacetate N-methyltransferase (Homo sapiens) (UniProt Q14353); assay: as above; details: MTase-Glo luminescence, SAH detection, recombinant enzyme; activity change, negative = inhibition: at 57.3 µM (top of the series) unless noted
# [6] = target: Nicotinamide N-methyltransferase (Homo sapiens) (UniProt P40261); assay: as above; details: MTase-Glo luminescence, SAH detection, recombinant enzyme; measured here: NNMT max response; stronger effect = lower value
# [7] = target: Phenylethanolamine N-methyltransferase (Homo sapiens) (UniProt P11086); assay: as above; details: MTase-Glo luminescence, SAH detection, recombinant enzyme; measured here: PNMT max response; stronger effect = lower value
# [8] = target: Glutathione peroxidase 1 (Homo sapiens) (UniProt P07203); assay: Primary qHTS Assay for Inhibitors of Recombinant Selenoprotein Glutathione Peroxidase 1 (GPX1) (AID 1845191); further: nearly all actives have a fitted effect of over 65% in size
# Procedure, shortened: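 NADPH consumption tracked by fluorescence at 340/450 nm between t=0 and t=15 min, room temperature. Final mix: 10 nM GPX1, 100 nM glutathione reductase, 1 mM GSH, 0.5 mM NADPH, 0.5 mM cumene hydroperoxide, 0.01% BSA; 30 min compound–enzyme preincubation.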
# [9] = target: Phospholipid hydroperoxide glutathione peroxidase GPX4 (Homo sapiens) (UniProt P36969); assay: Primary qHTS Assay for Inhibitors of Recombinant Selenoprotein Glutathione Peroxidase 4 (GPX4) (AID 1845192); further: nearly all actives have a fitted effect of over 65% in size
# Procedure, shortened: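 NADPH consumption followed by fluorescence at 340/450 nm, t=0 and after 15 min at room temperature. Reaction started with cumene hydroperoxide (0.5 mM final) after 30 min compound–GPX4 preincubation; final 200 nM GPX4, 100 nM GR, 1 mM GSH, 0.5 mM NADPH.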
# [10] = qHTS drug screen for cell cycle checkpoint inhibitors in PARPi-resistant BRCA-mutant ovarian cancer cell lines. (AID 1963452; calls by dose curve); details: PEO1/OlaR viability, CellTiter-Glo luminescence, 96 h, stronger effect = lower value
# Procedure, shortened: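 PEO1, PEO4 and PEO1/OlaR ovarian cancer cells, 600 per well, exposed 96 h at 37C to a dilution series. Viability read by CellTiter-Glo luminescence, normalized to DMSO and empty wells; activity summarized as Z-AUC.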
# [11] = target: Cytochrome P450 2C9 (Homo sapiens) (UniProt P11712); assay: Cytochrome P450 family 2 subfamily C member 9 (CYP2C9) small molecule antagonists: luciferase biochemical (cell-free) qHTS assay (AID 1645842; active means well fitted curve in the direction sought with a large enough effect in the repeat runs; an effect the other way counts as inactive or inconclusive; further: nearly all actives have a fitted effect of over 55% in size; further: potency means the concentration at half of the fitted maximal effect)
# Procedure, shortened: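 P450-Glo CYP2C9 system: proluciferin substrate with enzyme in mix containing 0.4% BSA, 10 min at room temperature, then NADPH regeneration solution added and incubated 1 h at 37C. Detection reagent stopped reaction; luminescence read after 20 min as RLU.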
# [12] = target: Tumor susceptibility gene 101 protein (Homo sapiens) (UniProt Q99816); assay: qHTS Assay for Iinhibitors of HIV-1 Budding by Blocking the Interaction of PTAP/TSG101: Hit Validation (AID 651600); further: nearly all actives have a fitted effect of over 70% in size
# Procedure, shortened: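 Compounds are added to the Tsg101 binding domain (10 uM final) in pH 7.5 HEPES buffer. FITC-PTAP peptide follows at 50 nM final. After 20 min at r.t., polarized FITC emission is measured.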
# [13] = Viability counterscreen for antagonist of constitutive androstane receptor (CAR) against the NCATS DSHEA and TCM libraries (AID 1794837);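 further: compound exposure lasted 24 h before viability reading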
# Procedure, shortened: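 Cells: HepG2 line carrying CYP2B6 reporter and hCAR, seeded and attached 5 h. Then pin-transferred test substances plus agonist CITCO at 48 uM final; 24 h incubation; fluorogenic viability reagent, 1 h.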
# [14] = Viability counterscreen for agonist of constitutive androstane receptor (CAR) against the NCATS DSHEA and TCM libraries (AID 1794838);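 further: HepG2 cells with CYP2B6 reporter and hCAR plus 0.75 µM PK11195 antagonist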
# Procedure, shortened: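 Cell health was measured as CellTiter-Fluor signal in HepG2-CYP2B6-hCAR cells treated for 24 h with substances alongside the hCAR antagonist PK11195 (0.75 uM final).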
# [15] = target: Nuclear receptor subfamily 1 group I member 3 (Homo sapiens) (UniProt Q14994); assay: Primary qHTS for agonist of constitutive androstane receptor (CAR) against the NCATS DSHEA and TCM libraries (AID 1794839);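 further: HepG2 cells expressing human CAR with a CYP2B6 reporter plus PK11195 antagonist; luciferase reporter luminescence read with ONE-Glo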
# Procedure, shortened: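 qHTS, agonist mode: HepG2-CYP2B6-hCAR, 2,500 cells/well, 5 h attach; cpds + PK11195 0.75 µM final; 24 h, 37 °C, 5% CO2. Readouts: CellTiter-Fluor (405/540 nm), then ONE-Glo luminescence.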
# [16] = HepG2 viability counterscreen (readout 2: ATP content) against the NCATS DSHEA and TCM libraries (AID 1794840)
# Procedure, shortened: (§1)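 Same wells read twice: first fluorescence from cleaved GF-AFC substrate (25 uM final, 30 min, 37C) for live-cell protease, then CellTiter-Glo luminescence after 30 min at room temperature for ATP. HepG2 cells were exposed ~24 h to substances.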
# [17] = HepG2 viability counterscreen (readout 1: protease activity) against the NCATS DSHEA and TCM libraries (AID 1794841);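 further: cells exposed to compounds for about 24 h before the protease read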
# Procedure, shortened: as §1
# [18] = target: Cytochrome P450 3A4 (Homo sapiens) (UniProt P08684); assay: qHTS for inhibitors of CYP3A4 against the NCATS DSHEA and TCM libraries (AID 1919971);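 further: inhibition lowers luminescence from luciferin made by CYP3A4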
# Procedure, shortened: (§2)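 Concentration-response screening with isoform-matched pro-luciferin substrates. The CYP reaction was initiated by NADPH regenerating solution and ran 30-45 min in darkness at room temperature.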
# [19] = target: Cytochrome P450 2D6 (Homo sapiens) (UniProt P10635); assay: qHTS for inhibitors of CYP2D6 against the NCATS DSHEA and TCM libraries (AID 1919972)
# Procedure, shortened: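 CYP2D6 enzyme with pro-luciferin substrate in manufacturer buffer (typically 100 mM KPO4), preincubated 15 min RT with substances (most at 19.5 nM upward); NADPH regeneration system (1x) started 30–45 min RT reaction; P450-Glo luminescence read after 30 min; quinidine as intraplate control.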
# [20] = target: Cytochrome P450 2C9 (Homo sapiens) (UniProt P11712); assay: qHTS for inhibitors of CYP2C9 against the NCATS DSHEA and TCM libraries (AID 1919973);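 further: luminogenic pro-luciferin CYP2C9 substrate turned into luciferin with NADPH regeneration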
# Procedure, shortened: as §2
# [21] = target: Cytochrome P450 2C19 (Homo sapiens) (UniProt P33261); assay: qHTS for inhibitors of CYP2C19 against the NCATS DSHEA and TCM libraries (AID 1919974);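 further: luminescence from luciferin released by CYP2C19 oxidation of a pro-luciferin substrate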
# Procedure, shortened: as §2
# [22] = KB-3-1 P-gp reporter qHTS against the NCATS DSHEA and TCM libraries (AID 1919975)
# Procedure, shortened: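 KB-3-1 parental line, 1536-well qHTS: cells seeded, ~4 h attachment, pintool compound addition, ~72 h at 37C, then CellTiter-Glo, 30 min RT, luminescence. Concentration-response format.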
# [23] = target: Cytochrome P450 1A2 (Homo sapiens) (UniProt P05177); assay: qHTS for inhibitors of CYPIA2 against the NCATS DSHEA and TCM libraries (AID 1919976);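 further: light from luciferin formed by CYP1A2 from a pro-luciferin substrate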
# Procedure, shortened: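 Enzyme and pro-luciferin substrate, or substrate alone as no-enzyme background, are pre-incubated with test samples for 15 min at room temperature. NADPH regeneration system (1x final) initiates a 30-45 min dark reaction; luciferase detection reagent follows before luminescence reading.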
# [24] = qHTS Counterscreen for compound interference against the NCATS DSHEA and TCM libraries (AID 1919978); details: firefly luciferase detection reagent interference, luminescence;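 further: compounds preincubated with 1 µM D-luciferin or buffer before detection reagent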
# Procedure, shortened: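 Compounds, titrated from 19.5 nM to 39.8 uM final, were pinned onto 1 uM D-luciferin or plain 100 mM potassium phosphate. After 15 min at room temperature, luciferin detection reagent was added for 30 min before the luminescence read.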
# [25] = Dual reporter qHTS for agonist of Pregnane X Receptor (hPXR) against the NCATS DSHEA and TCM libraries: Fluorescence readout (AID 1920058)
# Procedure, shortened: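 Cells were plated at 2000 per well and allowed to attach for 5 h. Test substances were pinned in and incubated roughly 24 h. CellTiter-Fluor was then added and fluorescence measured after 1 h.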
# [26] = target: Nuclear receptor subfamily 1 group I member 2 (Homo sapiens) (UniProt O75469); assay: Dual reporter qHTS for agonist of Pregnane X Receptor (hPXR) against the NCATS DSHEA and TCM libraries: Luminescence readout (AID 1920059)
# Procedure, shortened: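 Luminescent PXR reporter read (ONE-Glo) after a CellTiter-Fluor viability read, following 24 h, 37C treatment of HepG2 cells stably carrying hPXR-Luc.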
# [27] = target: Nuclear receptor subfamily 1 group I member 2 (Homo sapiens) (UniProt O75469); assay: Dual reporter qHTS for antagonist of Pregnane X Receptor (hPXR) against the NCATS DSHEA and TCM libraries: Luminescence Readout (AID 1920060);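 further: HepG2 cells carrying hPXR luciferase reporter stimulated with rifampicin at 2 µM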
# Procedure, shortened: (§3)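 Antagonist mode: rifampicin 2 uM final co-added with compounds to hPXR-LucHepG2 cells for 24 h at 37C. Viability by CellTiter-Fluor, Ex/Em 405/540 nm, 1 h; reporter by ONE-Glo luminescence.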
# [28] = Dual reporter qHTS for antagonist of Pregnane X Receptor (hPXR) against the NCATS DSHEA and TCM libraries: Fluorescence Readout (AID 1920061)
# Procedure, shortened: as §3
# [29] = measured here: PEO1 parental Z-AUC
# Chain of Cytochrome P450 2C9 (Homo sapiens) (P11712 whole entry, looked up): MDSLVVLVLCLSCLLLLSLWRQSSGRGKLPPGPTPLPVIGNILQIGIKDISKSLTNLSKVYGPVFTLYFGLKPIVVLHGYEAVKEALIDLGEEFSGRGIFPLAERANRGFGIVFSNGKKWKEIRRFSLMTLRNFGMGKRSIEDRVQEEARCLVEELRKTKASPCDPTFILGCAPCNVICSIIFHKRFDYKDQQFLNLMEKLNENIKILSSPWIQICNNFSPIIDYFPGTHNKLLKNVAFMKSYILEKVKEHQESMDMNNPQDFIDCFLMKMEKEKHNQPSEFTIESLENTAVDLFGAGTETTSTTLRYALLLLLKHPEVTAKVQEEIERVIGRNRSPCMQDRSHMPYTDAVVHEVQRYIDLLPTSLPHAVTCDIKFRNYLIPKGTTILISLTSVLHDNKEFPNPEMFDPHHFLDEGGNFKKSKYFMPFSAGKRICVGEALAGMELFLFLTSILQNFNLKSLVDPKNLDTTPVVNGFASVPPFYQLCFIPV
# Chain of Cytochrome P450 2D6 (Homo sapiens) (P10635 whole entry, looked up): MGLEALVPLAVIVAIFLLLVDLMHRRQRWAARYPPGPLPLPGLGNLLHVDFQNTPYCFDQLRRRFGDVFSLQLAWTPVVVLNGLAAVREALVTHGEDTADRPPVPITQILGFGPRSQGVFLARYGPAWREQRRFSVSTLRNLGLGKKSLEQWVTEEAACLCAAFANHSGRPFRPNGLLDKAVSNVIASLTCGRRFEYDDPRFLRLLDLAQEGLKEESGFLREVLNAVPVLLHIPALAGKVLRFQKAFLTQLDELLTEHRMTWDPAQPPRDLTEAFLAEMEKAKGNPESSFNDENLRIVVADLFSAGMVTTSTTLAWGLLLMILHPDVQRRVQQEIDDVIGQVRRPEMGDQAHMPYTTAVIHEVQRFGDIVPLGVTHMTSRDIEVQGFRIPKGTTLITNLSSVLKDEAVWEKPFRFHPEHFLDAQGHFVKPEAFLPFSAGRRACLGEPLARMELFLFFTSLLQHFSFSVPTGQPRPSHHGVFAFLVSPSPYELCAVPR
# Chain of Phospholipid hydroperoxide glutathione peroxidase GPX4 (Homo sapiens) (P36969 whole entry, looked up): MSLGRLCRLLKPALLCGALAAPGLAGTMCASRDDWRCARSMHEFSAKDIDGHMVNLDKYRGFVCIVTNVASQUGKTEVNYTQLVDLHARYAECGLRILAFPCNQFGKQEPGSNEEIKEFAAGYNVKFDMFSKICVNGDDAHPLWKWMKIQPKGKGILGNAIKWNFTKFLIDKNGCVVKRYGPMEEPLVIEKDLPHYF
# Chain of Glutathione peroxidase 1 (Homo sapiens) (P07203 whole entry, looked up): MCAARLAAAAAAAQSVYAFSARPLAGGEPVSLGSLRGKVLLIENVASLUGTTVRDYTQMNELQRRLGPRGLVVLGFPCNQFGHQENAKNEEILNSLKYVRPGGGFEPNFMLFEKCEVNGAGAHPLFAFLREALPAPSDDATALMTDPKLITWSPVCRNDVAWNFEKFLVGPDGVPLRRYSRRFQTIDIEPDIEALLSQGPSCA
# Chain of Nuclear receptor subfamily 1 group I member 2 (Homo sapiens) (O75469 whole entry, looked up): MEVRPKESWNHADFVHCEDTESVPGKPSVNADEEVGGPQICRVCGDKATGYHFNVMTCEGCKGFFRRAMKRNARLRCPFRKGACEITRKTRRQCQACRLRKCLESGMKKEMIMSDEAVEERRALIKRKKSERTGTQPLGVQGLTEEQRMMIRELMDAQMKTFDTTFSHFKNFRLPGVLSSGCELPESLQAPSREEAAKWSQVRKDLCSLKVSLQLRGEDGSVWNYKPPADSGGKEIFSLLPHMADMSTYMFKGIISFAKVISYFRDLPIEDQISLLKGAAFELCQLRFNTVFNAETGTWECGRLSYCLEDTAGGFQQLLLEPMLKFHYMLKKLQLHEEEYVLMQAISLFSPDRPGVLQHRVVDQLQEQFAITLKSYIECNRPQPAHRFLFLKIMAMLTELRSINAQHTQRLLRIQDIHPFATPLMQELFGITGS
# Chain of Catechol O-methyltransferase (Homo sapiens) (P21964 whole entry, looked up): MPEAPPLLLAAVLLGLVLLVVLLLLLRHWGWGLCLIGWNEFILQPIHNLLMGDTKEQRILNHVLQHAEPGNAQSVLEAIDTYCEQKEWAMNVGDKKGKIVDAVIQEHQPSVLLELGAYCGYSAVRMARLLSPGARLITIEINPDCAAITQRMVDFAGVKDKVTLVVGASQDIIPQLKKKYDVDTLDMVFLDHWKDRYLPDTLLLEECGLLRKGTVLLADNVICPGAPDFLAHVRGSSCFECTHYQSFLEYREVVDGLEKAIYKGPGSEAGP
# Chain of Nuclear receptor subfamily 1 group I member 3 (Homo sapiens) (Q14994 whole entry, looked up): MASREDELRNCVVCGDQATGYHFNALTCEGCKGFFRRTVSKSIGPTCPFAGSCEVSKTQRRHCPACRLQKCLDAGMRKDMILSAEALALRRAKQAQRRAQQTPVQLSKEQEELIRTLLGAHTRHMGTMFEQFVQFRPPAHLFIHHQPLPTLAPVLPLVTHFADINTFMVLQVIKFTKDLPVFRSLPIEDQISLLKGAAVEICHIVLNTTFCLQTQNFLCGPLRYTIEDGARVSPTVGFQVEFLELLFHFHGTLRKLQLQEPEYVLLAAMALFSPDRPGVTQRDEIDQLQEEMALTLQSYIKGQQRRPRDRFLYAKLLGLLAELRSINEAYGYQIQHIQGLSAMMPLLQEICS
# Chain of Tumor susceptibility gene 101 protein (Homo sapiens) (Q99816 whole entry, looked up, the tested form may be a part): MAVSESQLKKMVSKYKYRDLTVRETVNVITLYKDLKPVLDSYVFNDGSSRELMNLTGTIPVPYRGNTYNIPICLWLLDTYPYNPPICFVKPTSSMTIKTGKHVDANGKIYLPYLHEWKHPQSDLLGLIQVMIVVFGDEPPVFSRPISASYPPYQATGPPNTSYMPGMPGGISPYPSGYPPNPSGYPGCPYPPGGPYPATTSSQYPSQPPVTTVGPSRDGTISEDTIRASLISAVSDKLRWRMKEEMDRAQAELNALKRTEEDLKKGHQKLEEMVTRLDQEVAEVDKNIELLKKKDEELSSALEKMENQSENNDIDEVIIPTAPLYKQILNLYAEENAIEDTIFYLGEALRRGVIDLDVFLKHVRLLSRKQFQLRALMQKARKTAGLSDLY
# Chain of Cytochrome P450 1A2 (Homo sapiens) (P05177 whole entry, looked up): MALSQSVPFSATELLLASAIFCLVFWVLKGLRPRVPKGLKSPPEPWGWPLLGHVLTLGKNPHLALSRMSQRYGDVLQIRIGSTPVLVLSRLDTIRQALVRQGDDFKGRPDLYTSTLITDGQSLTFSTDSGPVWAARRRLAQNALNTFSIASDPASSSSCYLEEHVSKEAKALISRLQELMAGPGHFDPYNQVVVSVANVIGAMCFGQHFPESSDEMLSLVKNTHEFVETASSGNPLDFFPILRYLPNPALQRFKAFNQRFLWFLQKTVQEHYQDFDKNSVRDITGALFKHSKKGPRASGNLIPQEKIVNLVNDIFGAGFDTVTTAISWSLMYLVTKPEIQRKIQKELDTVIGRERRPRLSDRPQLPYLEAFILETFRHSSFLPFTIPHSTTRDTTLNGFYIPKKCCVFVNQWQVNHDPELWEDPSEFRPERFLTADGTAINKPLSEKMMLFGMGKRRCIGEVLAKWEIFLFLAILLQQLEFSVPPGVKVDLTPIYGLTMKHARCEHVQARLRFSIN
# Chain of Cytochrome P450 2C19 (Homo sapiens) (P33261 whole entry, looked up): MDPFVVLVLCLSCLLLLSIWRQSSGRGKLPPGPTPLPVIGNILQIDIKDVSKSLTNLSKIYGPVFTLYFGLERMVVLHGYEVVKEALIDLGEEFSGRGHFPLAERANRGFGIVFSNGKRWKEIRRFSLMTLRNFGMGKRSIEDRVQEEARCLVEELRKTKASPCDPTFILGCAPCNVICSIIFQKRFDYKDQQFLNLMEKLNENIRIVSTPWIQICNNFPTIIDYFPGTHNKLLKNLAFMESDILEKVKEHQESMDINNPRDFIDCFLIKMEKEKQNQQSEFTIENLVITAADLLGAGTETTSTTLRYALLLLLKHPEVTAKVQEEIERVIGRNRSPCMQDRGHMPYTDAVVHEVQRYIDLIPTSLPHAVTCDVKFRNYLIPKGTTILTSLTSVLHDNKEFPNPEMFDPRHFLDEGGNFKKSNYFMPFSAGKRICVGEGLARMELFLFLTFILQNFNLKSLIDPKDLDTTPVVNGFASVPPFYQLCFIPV
# Chain of Cytochrome P450 3A4 (Homo sapiens) (P08684 whole entry, looked up, canonical isoform): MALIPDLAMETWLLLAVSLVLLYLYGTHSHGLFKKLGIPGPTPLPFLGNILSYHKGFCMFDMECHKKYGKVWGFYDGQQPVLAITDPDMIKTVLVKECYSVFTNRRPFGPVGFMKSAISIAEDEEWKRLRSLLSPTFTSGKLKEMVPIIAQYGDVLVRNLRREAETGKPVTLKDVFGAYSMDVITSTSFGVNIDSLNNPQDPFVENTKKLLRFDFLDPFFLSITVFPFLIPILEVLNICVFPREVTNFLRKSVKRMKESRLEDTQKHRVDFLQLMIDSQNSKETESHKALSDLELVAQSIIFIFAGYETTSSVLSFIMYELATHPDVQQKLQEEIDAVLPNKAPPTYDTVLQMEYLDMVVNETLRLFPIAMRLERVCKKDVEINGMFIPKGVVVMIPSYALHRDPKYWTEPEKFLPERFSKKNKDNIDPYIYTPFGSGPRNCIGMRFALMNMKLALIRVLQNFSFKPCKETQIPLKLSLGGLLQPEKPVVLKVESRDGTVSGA
# Chain of Nicotinamide N-methyltransferase (Homo sapiens) (P40261 whole entry, looked up): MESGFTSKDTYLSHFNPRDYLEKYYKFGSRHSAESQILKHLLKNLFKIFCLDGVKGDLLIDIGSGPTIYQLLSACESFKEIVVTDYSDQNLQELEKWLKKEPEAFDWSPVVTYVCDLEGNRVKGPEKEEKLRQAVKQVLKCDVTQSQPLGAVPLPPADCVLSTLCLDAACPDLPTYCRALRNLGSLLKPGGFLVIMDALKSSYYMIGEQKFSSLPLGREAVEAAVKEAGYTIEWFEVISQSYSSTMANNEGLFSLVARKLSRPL
# Chain of Phenylethanolamine N-methyltransferase (Homo sapiens) (P11086 whole entry, looked up): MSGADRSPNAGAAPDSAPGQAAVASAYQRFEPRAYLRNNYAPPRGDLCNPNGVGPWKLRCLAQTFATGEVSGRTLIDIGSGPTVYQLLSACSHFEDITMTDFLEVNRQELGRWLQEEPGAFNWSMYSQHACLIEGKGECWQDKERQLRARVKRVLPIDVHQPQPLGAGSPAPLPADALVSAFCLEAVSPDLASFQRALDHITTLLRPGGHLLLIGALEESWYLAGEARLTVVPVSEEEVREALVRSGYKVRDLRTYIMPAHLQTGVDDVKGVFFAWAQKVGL
compound,measurement,setting,value
Nc1nc(Nc2ccc3c(c2)CC[C@@H](N2CCCC2)CC3)nn1-c1cc2c(nn1)-c1ccccc1CCC2,Potency,[1],5.35 µM (active)
same,Potency,[2],2.63 µM (active)
same,Potency,[3],3.32 µM (active)
same,activity,[4],-19.2%
same,Potency,[5],24.1 µM (active)
same,activity,[6],-19.6%
same,activity,[7],-24%
same,Potency,[8],inactive
same,Potency,[9],inactive
same,Z-AUC,[10],0.211 (inactive)
same,Z-AUC,[10]; [29],-0.494
same,Z-AUC,[10]; measured here: PEO4 Z-AUC,-0.517
CC(C)[C@H]1CC[C@H](C)C[C@H]1O,Potency,[1],inactive
same,Potency,[11],inactive
same,Potency,[8],inactive
same,Potency,[9],inactive
NCCNc1ccc(NCCN)c2c1C(=O)c1ccncc1C2=O,Potency,[1],2.68 µM (active)
same,Potency,[8],inactive
same,Potency,[9],inactive
CC(C)[C@H](N)C(=O)O,Potency,[1],inactive
same,Potency,[11],inactive
same,Potency,[8],inactive
same,Potency,[9],inactive
COc1ccc(OC)c(/C=C(\C#N)c2nc3ccccc3c(=O)[nH]2)c1,Potency,[12],inactive
same,Potency,[1],inactive
same,Potency,[11],1.51 µM (active)
COc1ccc(NC(=O)CSc2nnc(NC(=O)NC3CCCCC3)s2)cc1OC,Potency,[11],21.3 µM (active)
COc1ccc(NC(=O)CSc2nc3ccccc3n2Cc2cccc(OC)c2)cc1,Potency,[11],2.68 µM (active)
CCC=CCC=CCC=CCCCCCCCC(=O)O,Potency,[1],inactive
same,Potency,[8],inactive
same,Potency,[9],inactive
CCOc1ccc2nc(N3CCC(C(=O)Nc4ccccc4CC)CC3)sc2c1,Potency,[11],6.01 µM (active)
CCC(/C=C/[C@@H](C)[C@H]1CCC2C3CC=C4C[C@@H](O)CC[C@]4(C)C3CC[C@@]21C)C(C)C (stereo partly specified),Potency,[1],inactive
same,Potency,[11],inactive
same,outcome,[13],inactive
same,outcome,[14],inactive
same,outcome,[15],inactive
same,outcome,[16],inactive
same,outcome,[17],inactive
same,outcome,[18],inactive
same,outcome,[19],inactive
same,outcome,[20],inactive
same,outcome,[21],inactive
same,outcome,[22],inactive
same,outcome,[23],inactive
same,max response,[24],3.05% (inactive)
same,outcome,[25],inactive
same,outcome,[26],inactive
same,outcome,[27],inactive
same,outcome,[28],inactive
Cc1ccnc(NC(c2ccccc2F)c2ccc3cccnc3c2O)c1 (stereo unspecified),Potency,[11],23.9 µM (active)
CN[C@@H]1[C@@H](O)[C@@H](O[C@@H]2[C@@H](O)[C@H](O[C@H]3O[C@H]([C@@H](C)NC)CC[C@H]3N)[C@@H](N)C[C@H]2N)OC[C@]1(C)O,Potency,[1],inactive
same,Potency,[8],inactive
CN[C@@H](C)C(=O)N[C@H](C(=O)N1CCC[C@H]1c1nc(C(=O)c2ccc(F)cc2)cs1)C1CCCCC1,Potency,[1],inactive
same,Potency,[11],inactive
same,Potency,[8],inactive
same,Potency,[9],inactive
same,Z-AUC,[10],-0.196 (inactive)
same,Z-AUC,[10]; [29],-0.329
same,Z-AUC,[10]; measured here: PEO4 Z-AUC,-0.73
CN(C)[S+](=O)([O-])c1ccc([S+](=O)([O-])N(Cc2ccccc2)Cc2ccccn2)cc1,Potency,[11],5.35 µM (active)
